# Laboratory results: PubChem BioAssay (NCI)
# This is part of a sample that, as a whole, favours compounds with a hit. Of some 83,000 tested, about 20% had one in any assay.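 Results are percent growth after 48 hours of single-concentration exposure. 100 means growth as in untreated cells, lower positive values show inhibition; negative values down to -100 show cell death.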 Unmarked numbers belong to inactive results. The source made the active and inactive calls. The calls were made as follows: active = growth percent below 10; inactive = the rest.
# Tested on: HL-60(TB) leukemia
# Assay: NCI-60 one-dose screen, 48 h (100 = growth as untreated, 0 = no growth, -100 = all killed)
# Conditions: 10 µM unless noted
row,Structure (SMILES),growth
1,O=[N+]([O-])c1ccc(O)c(-c2nc3ccccc3s2)c1,52.8%
2,C=C1CC[C@@H]2[C@](C)(COC(C)=O)[C@H](OC(C)=O)CC[C@@]2(C)[C@@H]1CC(NCc1ccccc1)C1=CCOC1=O (stereo partly specified),-9.93% (active)
3,O=C(CCl)N1CCN(C/C=C/c2ccccc2)CC1,102%
4,Cc1cccc2c3c(sc12)C(c1ccc(F)cc1)C(C#N)=C(N)O3 (stereo unspecified),-21.8% (active)
5,COc1cc2c(Nc3ccc(Br)cc3F)ncnc2cc1OCC1CCN(C)CC1,0.964% (active)
6,COc1ccc(-c2csc3c2-n2cccc2C3=O)cc1O,-18.3% (active)
7,COc1cc(OC)cc(C(=O)Nc2cnc(Nc3ccc(N4CCOCC4)nc3)nc2Oc2ccc(C(F)(F)F)cc2)c1,94.7%
8,O=C(Cc1ccc(-c2ccc(OCCN3CCOCC3)cc2)cn1)NCc1ccccc1,-31.2% (active)
9,CCOC(=O)C1=C(c2ccccc2)NC(=O)NC1CN1C(=O)c2ccccc2C1=O (stereo unspecified),57.4%
10,Nc1nc(SCc2cccnc2)c2ncn(C3OC(CO)C(O)C3O)c2n1 (stereo unspecified),103%
11,CCOC(=O)c1c(C)oc2ncnc(Nc3ccc(NC(=O)Nc4cccc(Cl)c4)cc3)c12,88.4%
12,Nc1ncc(-c2ccc3ncnc(Nc4ccc(F)c(Cl)c4)c3c2)cn1,103%
13,O=S(=O)(NCCNc1cc(-c2cn(-c3ccccc3)nc2-c2ccccc2)ccn1)c1ccc(F)cc1,69.9%
14,COC(=O)C(C)[C@H]1CC[C@@H]2[C@]1(C)CC=C1[C@]23C=C[C@]2(C[C@@H](OC(C)=O)CC[C@]12C)C(C(=O)OC)C3C(=O)OC (stereo partly specified),66.9%
15,C=C(CN1CC=CCC1)[C@@H]1CC[C@]2(COC(C)=O)CC[C@]3(C)[C@H](CC[C@@H]4[C@@]5(C)CC[C@H](O)C(C)(C)[C@@H]5CC[C@]43C)[C@@H]12,102%
16,O=C(/C=C/c1ccc(C(F)(F)F)cc1)Nc1ccc(C=C2c3ccccc3C(=O)c3ccccc32)cc1,11.2%
17,O=C1Nc2ccccc2/C1=N/N=C/c1ccsc1,99.4%
18,CCOC(=O)c1c(-c2ccc(Cl)cc2)c(C#N)c(=O)n(-c2ccccc2CC)c1N,144%

row,Structure (SMILES),growth
1,COC(=O)c1c2c(c(C)[n+]([O-])c1C)C(=O)C(NCc1cccc(OC)c1)=CC2=O,-52.2% (active)
2,Cc1[nH]c(-c2ccc3cc[nH]c3c2)c2c1C(=O)CCCC2,20.5%
3,CN(C)c1ccc2oc(=O)c3ccccc3c2c1,143%
4,COc1ccc(C2=NN(C(C)=O)C(c3cn(-c4ccccc4)nc3-c3ccc(Cl)cc3)C2)cc1 (stereo unspecified),3.16% (active)
5,COc1ccc(-c2nc(SCCC(C)C)nc(N/N=C(/C)c3ccc(C)cc3)c2C#N)cc1,89.8%
6,CCCCCC1CCCCN1C(=O)OCC (stereo unspecified),77.5%
7,CC(=O)Oc1ccc(Br)cc1C(=O)O,101%
8,COc1ccc(-c2cc(-c3cccc(NS(C)(=O)=O)c3)nc(N)c2C#N)cc1,0.807% (active)
9,COc1ccc(-c2nc3sccn3c2-c2nc3c([nH]2)C(=O)c2ccccc2C3=O)cc1,94%
10,CCCc1nn(C)c2c(=O)[nH]c(-c3cc(S(=O)(=O)N4CCN(C)CC4)ccc3OCC)nc12,114%
11,CCCCN(CCCC)CCC(C)(O)c1cc2ccccc2c2ccccc12 (stereo unspecified),83.7%
12,COc1ccc(-c2c3c(nc4n[nH]c(-c5ccc(Cl)cc5)c24)-c2ccccc2C(=O)C3=O)cc1,11.7%
13,COc1ccc(-c2nc3ncccn3c2-c2nc3ccc(Br)cc3[nH]2)cc1,81.3%
14,COc1cc(-c2csc(NC(=O)c3ccc(N4CCOCC4)c(C(F)(F)F)c3)n2)cc(OC)c1OC,15.6%
15,C=C1C(=O)O[C@H]2[C@H]1CC/C(COC(=O)CSCC(=O)OC/C1=C/CC[C@@]3(C)O[C@H]3[C@H]3OC(=O)C(=C)[C@@H]3CC1)=C\CC[C@@]1(C)O[C@@H]21,-42% (active)
16,FC(F)(F)c1cc(N2CCCCC2)nc(NCCCNc2ccnc3cc(Cl)ccc23)n1,42.1%
17,CC(=O)C1=C(O)C=C2Oc3c(C(=O)/C=C/c4cc(C(F)(F)F)cc(C(F)(F)F)c4)c(O)c(C)c(O)c3[C@]2(C)C1=O,-35.2% (active)
18,COC(=O)c1cncc(C(=O)Nc2ccc(-n3cnc4ccccc43)cc2)c1,93.7%
